# Assay outcomes (PubChem)
# An excerpt weighted towards active compounds, which were near 2.2% of everything screened.
# GRK2 inh – human GRK2 inhibition via aptamer displacement; P25098; bead flow cytometry, FAM-aptamer displacement from GRK2; inhibition of aptamer binding, % at 10 µM; 330,000 tested, 0.59% active;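 active means inhibition of aptamer binding above 40%, roughly 3 SD of noise, on plates passing a quality check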;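 further: median bead fluorescence of bound FAM aptamer so fluorescent compounds give negative values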
# TLR9-MyD88 inh – blocks human TLR9 binding to MyD88 | Q9NR96+Q99836 | CHO BLA complementation TLR9-MyD88, CCF4 FRET ratio | inhibition, % at 4.98 µM | 340,000 tested, 0.21% active | AID 504734;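 active means inhibition above the mean over all tested compounds plus 3 SD, cut at about 21% in these data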;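 further: 0% = DMSO only wells and 100% = clavulanate BLA inhibitor control wells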
# ANO1 block – inhibitors of mouse TMEM16A calcium-activated chloride channel | Q8BHY3 | HEK293 TMEM16A/YFP iodide influx fluorescence, ionomycin | normalized B-score (activity score, 25-100; higher = stronger inhibition) at 10 µM | 310,000 tested, 1.2% active;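 active means ratio plate-corrected score three or more library SD toward inhibition, starting fluorescence score within five deviations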;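 further: score derived from kinetic fluorescence span divided by baseline fluorescence per well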
# Target sequence (Q8BHY3 whole entry, looked up): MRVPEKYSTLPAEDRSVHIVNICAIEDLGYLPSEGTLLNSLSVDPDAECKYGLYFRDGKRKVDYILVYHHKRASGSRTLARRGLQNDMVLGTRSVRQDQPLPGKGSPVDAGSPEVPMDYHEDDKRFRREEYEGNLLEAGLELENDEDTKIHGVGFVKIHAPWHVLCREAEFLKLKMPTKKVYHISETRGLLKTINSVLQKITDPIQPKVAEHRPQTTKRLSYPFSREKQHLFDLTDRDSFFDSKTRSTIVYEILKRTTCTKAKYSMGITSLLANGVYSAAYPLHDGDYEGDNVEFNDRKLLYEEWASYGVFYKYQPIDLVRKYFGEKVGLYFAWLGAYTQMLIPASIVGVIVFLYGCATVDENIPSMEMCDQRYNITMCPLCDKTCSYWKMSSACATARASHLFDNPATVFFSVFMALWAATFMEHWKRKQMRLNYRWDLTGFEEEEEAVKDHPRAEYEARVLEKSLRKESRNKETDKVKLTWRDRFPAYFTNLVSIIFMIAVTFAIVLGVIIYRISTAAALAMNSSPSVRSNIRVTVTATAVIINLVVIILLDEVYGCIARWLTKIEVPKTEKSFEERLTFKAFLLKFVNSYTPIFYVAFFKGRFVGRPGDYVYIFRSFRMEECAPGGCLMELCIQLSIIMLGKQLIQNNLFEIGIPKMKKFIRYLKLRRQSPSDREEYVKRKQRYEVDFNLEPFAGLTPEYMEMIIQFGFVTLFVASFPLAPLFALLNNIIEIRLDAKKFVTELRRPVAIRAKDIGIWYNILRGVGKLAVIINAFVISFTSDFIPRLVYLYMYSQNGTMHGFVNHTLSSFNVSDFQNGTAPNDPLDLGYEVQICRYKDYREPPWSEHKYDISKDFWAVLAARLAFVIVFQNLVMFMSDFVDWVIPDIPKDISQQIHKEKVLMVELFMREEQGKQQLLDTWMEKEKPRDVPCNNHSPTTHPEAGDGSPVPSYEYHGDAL
# TMEM16A act – mouse TMEM16A channel activation, primary screen. HEK293 TMEM16A/YFP-H148Q/I152L, iodide quench fluorescence; active compounds read low. B-score at 10 µM. 340,000 tested, 0.3% active. AID 623877;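 active means fluorescence-ratio B-score plate-corrected deviation score at least 3 library SD below zero, with starting fluorescence score within 5 deviations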;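 further: channel opened by trigger with iodide after compound preincubation; score built on the fluorescence ratio of max minus min over baseline; more negative score means more quench and so TMEM16A activation or potentiation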
# NOD2-RIPK2 inh – NOD2-RIPK2 protein interaction inhibition; O43353; 360,000 tested, 0.38% active; inhibition, % at 4.98 µM; AID 624267; CHO BLA complementation NOD2-RIPK2, CCF4 ratio; in the data active means inhibition above about 21%;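 further: 0% = vehicle only and 100% = reference blocker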
# TLR4 MyD88 comp – blocks binding of human TLR4 to MyD88 | O00206+Q99836 | HeLa CL3-4 TLR4/MyD88 BLA complementation, FRET ratio | inhibition, % at 8.4 µM | 200,000 tested, 0.18% active; in the data active means inhibition above about 25%;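 further: 0% = vehicle and 100% = reference inhibitor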
# TMEM16A reconf – TMEM16A (mouse) chloride channel inhibition, re-confirmation; shares compounds with ANO1 block; HEK293 TMEM16A/YFP-H148Q, iodide quench fluorescence; ionomycin added to raise cell calcium; inhibition, % at 10 µM; 2,300 tested, 39% active;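 active means mean duplicate percent inhibition, scaled so buffer wells are 0 and the reference blocker 100, over three buffer SD above buffer mean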
# HEK293 Ca mobil – counter-screen for TMEM16A inhibitors: effect on calcium mobilization. AID 652231. TMEM16A/YFP HEK293, Fluo4 calcium mobilization. 2,300 tested, 2% active. calcium response (% of ionomycin), % at 10 µM. shares compounds with ANO1 block;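 active means duplicate-averaged calcium signal over 20% of the ionomycin maximum, relative to buffer baseline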;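 further: each well's signal is peak minus trough fluorescence divided by its pre-addition baseline; 0% = buffer wells and 100% = ionomycin wells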
# YFP-HEK293 quench – parental YFP-HEK293 iodide quench counter-screen activity; shares compounds with ANO1 block; YFP ratio F(max-min)/F0 at 10 µM; ionomycin; 2,300 tested, under 10 active; AID 652233;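 active means yellow fluorescent protein signal ratio exceeding the buffer control mean by over 5 SD of those controls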;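 further: ratio is mean of duplicate wells from kinetic YFP trace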
# ClC-1 rat inh – selectivity of TMEM16A inhibitors: inhibition of rat ClC-1 chloride channel; shares compounds with ANO1 block; CHO ClC-1-YFP, iodide influx fluorescence quench; iodide control reads 0, buffer control 100; ratio percent, % at 10 µM; 2,300 tested, under 10 active;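 active means duplicate-mean ratio percent above the mean of iodide-only control wells, which defines zero, plus 5 of their SD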;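 further: higher percent means stronger block of ClC-1 iodide influx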
# Numbers without * were called inactive; i = inactive; . = no result shown.
SMILES,GRK2 inh,TLR9-MyD88 inh,ANO1 block,TMEM16A act,NOD2-RIPK2 inh,TLR4 MyD88 comp,TMEM16A reconf,HEK293 Ca mobil,YFP-HEK293 quench,ClC-1 rat inh
Cc1noc(C)c1COc1cccc(C(=O)OCCOc2ccc(F)cc2)c1,0,-12,100*,i,-12,-7,i,i,-1,-12
CN(C)S(=O)(=O)N1CCC(Oc2cccc(C(=O)NC3CCCCC3)c2)CC1,2,-6,i,i,-17,.,.,.,.,.
CCCCn1c(N)c(N(CCC(C)C)C(=O)c2oc3ccc(OCC)cc3c2C)c(=O)[nH]c1=O,2,0,i,i,2,.,.,.,.,.
COc1cccc(CNc2nc3cc(-c4ccsc4)sc3c(=O)n2C)c1OC,.,.,.,.,-2,.,.,.,.,.
O=C(Cn1[nH]c(=O)c2ccccc2c1=O)OCC(=O)N(Cc1ccccc1)Cc1ccccc1,3,-2,100*,i,1,-3,i,24%*,-0.9,-14
Cc1nnc(SCC2=C(C(=O)O)N3C(=O)C(NC(=O)C(C)n4nc(C(F)(F)F)cc4C)C3SC2)s1 (centres undefined),11,1,i,i,2,-18,.,.,.,.
O=C1c2ccccc2C(=O)N1CCCCSc1nc2ccccc2o1,2,0,25*,i,-1,4,20%*,i,-1.2,1
S=C(NCc1ccc(Cl)cc1Cl)NC1CCCCC1,0,9,25*,i,4,1,52%*,i,-0.98,-16
CCOC(=O)c1ccccc1NC1c2ccccc2C(=O)N1c1cc(C)ccn1 (centres undefined),3,-5,100*,i,-1,2,i,i,-0.98,0
CCOC(=O)c1ccc(NC(=S)N2CCSC2c2ccc(OC)cc2)cc1 (centres undefined),3,0,i,i,8,-11,.,.,.,.
O=C(CCCCCN1C(=O)c2ccccc2C1=O)Nc1ccc(S(=O)(=O)N2CCCCC2)cc1,2,0,i,i,-3,-17,.,.,.,.
CCC(=O)Nc1nc(=S)ss1,2,-5,i,i,-12,-5,.,.,.,.
Cc1noc(C)c1COC(=O)c1cccc(S(=O)(=O)N2CCCCCC2)c1,0,8,25*,i,-9,12,i,i,-0.81,-20
COc1ccc(C(=O)OCCc2ccc(O)cc2)cc1,2,11,25*,i,-10,4,i,i,-1,-4
COc1ccc(S(=O)(=O)N2CCN=C2SCc2cccc(C)c2)cc1,3,-8,25*,i,-1,.,i,i,-1.2,-8
CCOc1ccc(Cc2c(Cl)nc(SC)nc2N(C)C)cc1,2,6,25*,i,9,-11,i,i,-1.3,-12
COC(=O)c1sc(NC(=O)C2CCCO2)c(C(=O)OC)c1C (centres undefined),5,6,25*,i,5,2,i,i,-1.2,-17
CC[C@@H]1CC=C[C@H]2[C@H]1C(=O)N(Cc1ccccc1)[C@H]2c1ccoc1,.,0,100*,i,6,.,44%*,i,-1.2,-8
COc1cc(NC(=O)c2ccc(-c3ccc(F)c(F)c3)c3ccoc23)cc(OC)c1OC,.,.,.,.,-12,.,.,.,.,.
O=C(Nc1ccc(F)cc1)c1ccccc1NS(=O)(=O)N1CCCC1,0,8,25*,i,0,4,28%*,i,-1.2,-6
COc1ccc(NS(=O)(=O)c2cc3c(cc2C)N(C)CCO3)cc1,0,10,i,i,-5,.,.,.,.,.
CCN(CC)CCCNC(=O)c1cc2nc(-c3ccccc3)cc(C(F)(F)F)n2n1,2,4,100*,i,4,.,i,i,-1.1,-10
CCOc1ccccc1C(=O)Nc1cccc(-c2ccc(N3CCOCC3)nn2)c1,0,-5,i,i,-3,.,.,.,.,.
O=C(Cn1nc(-c2ccccc2)nc1-c1ccccc1)OC1CCCCC1,2,0,100*,i,-6,9,i,i,-1,-10
Oc1ccc(Nc2nc(NCC3CCCO3)c3ccccc3n2)cc1 (centres undefined),.,7,.,i,-16,10,.,.,.,.
SMILES,GRK2 inh,TLR9-MyD88 inh,ANO1 block,TMEM16A act,NOD2-RIPK2 inh,TLR4 MyD88 comp,TMEM16A reconf,HEK293 Ca mobil,YFP-HEK293 quench,ClC-1 rat inh
Cc1cc2[nH]c(=O)c(=O)[nH]c2cc1S(=O)(=O)Nc1cccc(Cl)c1,9,3,i,i,-14,.,.,.,.,.
CCCc1nnc(NC(=O)C(CC)OC(=O)c2cc(C)nc3ccccc23)s1 (centres undefined),2,-3,100*,i,6,0,i,i,-1.1,-16
O=S(=O)(c1ccc(NC(=S)NN=Cc2ccccc2O)cc1)N1CCCCC1,.,2,.,i,1,.,.,.,.,.
CN1/C(=C\C(=O)c2ccco2)C(C)(C)c2ccccc21,0,8,i,i,4,7,26%*,i,-0.68,-2
O=C(NC(c1ccccc1)c1ccsc1)C1CCN(CCOc2ccc(Cl)cc2Cl)CC1 (centres undefined),.,.,.,.,8,.,.,.,.,.
CC(C(=O)N1CCN(c2ccccc2)CC1)N1C(=O)C2CC=CCC2C1=O (centres undefined),0,-5,25*,i,7,7,i,i,-1,-15
Cc1ccc(C)c(CNc2ccc(S(=O)(=O)N3CCCCC3)cc2)c1,0,2,.,i,-11,.,.,.,.,.
CCOC(=O)c1nc(C)nc(Sc2n[nH]c(-c3cc(C(F)(F)F)cc(C(F)(F)F)c3)n2)c1C,0,2,25*,i,-11,.,30%*,i,-0.99,-22
O=C1c2cccc(O)c2C(=O)c2c(O)cc(CO)cc21,1,.,i,.,.,.,.,.,.,.
NC(=O)c1ccc(NC(=O)COC(=O)c2cc3ccccc3cc2O)cc1,0,1,.,i,-18,.,.,.,.,.
CNc1ccccc(-c2ccc3ccccc3n2)c1=O,0,-2,i,i,7,3,.,.,.,.
Cc1ccc(CN2C(=O)CSCC2(C)C(=O)Nc2c(C)cccc2C)cc1 (centres undefined),.,.,.,.,-6,.,.,.,.,.
COc1cc(NS(=O)(=O)c2ccc(OC)c(C)c2C)c(OC)cc1Cl,4,-1,25*,i,-1,-18,54%*,i,-0.72,-4
Cc1c(F)cccc1NS(=O)(=O)c1ccc(N2CCCC2=O)cc1,.,-3,.,i,-16,.,.,.,.,.
